# Results filed as inconclusive are left out. The source made the active and inactive calls. The calls were made as follows: active = hit-call score of the fitted dose curve at least 0.9, where 1 is the maximum; inconclusive = response in the unintended direction; inactive = score below 0.9.
# Molecular target: Caspase-1 (Homo sapiens) (UniProt P29466)
# Test: NVS_ENZ_hCASP1: NovaScreen (NVS) Enzymatic Assay for human Caspase 1 (CASP1) (AID 2283132)
# In short: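 Cell-free enzymatic assay with E. coli-expressed recombinant protein; fluorescence intensity read 1 hour after dosing. Single-concentration duplicate screen at 25 uM, then concentration-response up to 50 uM; activity fitted relative to DMSO, loss of signal meaning inhibition.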
# Sequence of Caspase-1 (Homo sapiens) (P29466 whole entry, looked up): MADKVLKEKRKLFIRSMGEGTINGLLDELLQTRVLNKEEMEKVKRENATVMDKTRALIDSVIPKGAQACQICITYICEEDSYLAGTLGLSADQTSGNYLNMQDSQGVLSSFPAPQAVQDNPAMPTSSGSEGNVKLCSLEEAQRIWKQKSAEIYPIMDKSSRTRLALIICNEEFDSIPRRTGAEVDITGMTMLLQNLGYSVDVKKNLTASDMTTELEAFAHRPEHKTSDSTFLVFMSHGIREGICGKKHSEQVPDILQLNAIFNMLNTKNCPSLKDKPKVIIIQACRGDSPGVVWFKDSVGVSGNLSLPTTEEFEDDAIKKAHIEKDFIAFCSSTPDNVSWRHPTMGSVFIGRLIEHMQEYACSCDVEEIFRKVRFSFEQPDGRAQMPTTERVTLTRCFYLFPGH
Compound,AC50,outcome
O=C(OC[C@H]1O[C@@H](OC(=O)c2cc(O)c(O)c(OC(=O)c3cc(O)c(O)c(O)c3)c2)[C@H](OC(=O)c2cc(O)c(O)c(OC(=O)c3cc(O)c(O)c(O)c3)c2)[C@@H](OC(=O)c2cc(O)c(O)c(OC(=O)c3cc(O)c(O)c(O)c3)c2)[C@@H]1OC(=O)c1cc(O)c(O)c(OC(=O)c2cc(O)c(O)c(O)c2)c1)c1cc(O)c(O)c(OC(=O)c2cc(O)c(O)c(O)c2)c1,1.14 µM (active),–
O=C1c2c(O)cccc2Cc2cccc(O)c21,5.01 µM (active),–
Nc1ccc2c(c1)C(=O)c1ccccc1C2=O,–,inactive
S=C([S-])NCCNC(=S)[S-].[Mn+2],–,inactive

# Molecular target: human Ephrin type-A Receptor 2 (EphA2), EPHA2 (gene 1969) (UniProt P29317)
# Test: NVS_ENZ_hEphA2: NovaScreen (NVS) Enzymatic Assay for human Ephrin type-A Receptor 2 (EphA2) (AID 2283155)
# In short: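 Cell-free recombinant EphA2 kinase with specific substrate, 1 h, fluorescence with electrophoretic mobility-shift separation of substrate and product. Primary screen at 25 uM in duplicate; hits retested in singleton concentration-response up to 50 uM, referenced to DMSO.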
# Sequence of human Ephrin type-A Receptor 2 (EphA2), EPHA2 (gene 1969) (P29317 whole entry, looked up): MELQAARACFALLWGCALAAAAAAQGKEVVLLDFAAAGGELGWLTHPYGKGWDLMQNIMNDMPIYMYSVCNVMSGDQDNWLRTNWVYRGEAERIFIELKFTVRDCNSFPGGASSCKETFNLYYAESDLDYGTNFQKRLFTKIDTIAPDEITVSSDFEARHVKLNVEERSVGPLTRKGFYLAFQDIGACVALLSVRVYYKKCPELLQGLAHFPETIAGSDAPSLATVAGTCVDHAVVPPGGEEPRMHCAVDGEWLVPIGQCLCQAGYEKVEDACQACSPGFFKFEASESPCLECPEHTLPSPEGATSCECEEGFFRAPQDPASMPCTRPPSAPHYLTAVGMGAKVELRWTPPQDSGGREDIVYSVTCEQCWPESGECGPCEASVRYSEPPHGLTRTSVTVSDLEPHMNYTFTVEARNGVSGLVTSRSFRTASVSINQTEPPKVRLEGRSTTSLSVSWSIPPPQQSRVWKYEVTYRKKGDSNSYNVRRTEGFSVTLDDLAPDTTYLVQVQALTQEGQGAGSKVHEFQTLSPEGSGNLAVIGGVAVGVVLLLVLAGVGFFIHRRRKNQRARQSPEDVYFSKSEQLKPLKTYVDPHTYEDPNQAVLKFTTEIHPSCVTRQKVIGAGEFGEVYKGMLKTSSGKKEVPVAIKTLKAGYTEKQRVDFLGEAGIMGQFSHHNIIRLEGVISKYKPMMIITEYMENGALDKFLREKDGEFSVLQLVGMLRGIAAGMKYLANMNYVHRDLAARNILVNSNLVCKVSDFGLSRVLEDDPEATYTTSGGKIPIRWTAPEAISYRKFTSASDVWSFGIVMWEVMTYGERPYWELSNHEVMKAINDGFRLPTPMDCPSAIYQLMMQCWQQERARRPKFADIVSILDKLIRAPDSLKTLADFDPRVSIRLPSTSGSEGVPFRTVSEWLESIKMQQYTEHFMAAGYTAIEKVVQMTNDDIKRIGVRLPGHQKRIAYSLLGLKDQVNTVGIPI
row,Compound,outcome
1,CNS(=O)(=O)c1cc(C(=O)N2CCC(CCN3C4CCC3CC(n3c(C)nc5ccccc53)C4)(c3cccc(F)c3)CC2)c(Cl)cc1F (stereo unspecified),inactive
2,CN(C)C(=O)NC1(c2ccccc2)CCN(CCC[C@]2(c3ccc(Cl)c(Cl)c3)CCCN(C(=O)c3ccccc3)C2)CC1,inactive
3,O=C(O)Cc1cc(I)c(Oc2cc(I)c(O)c(I)c2)c(I)c1,inactive

# Molecular target: human Fibroblast Growth Factor Receptor 1 (FGFR1), FGFR1 (gene 2260) (UniProt P11362)
# Test: NVS_ENZ_hFGFR1: NovaScreen (NVS) Enzymatic Assay for human Fibroblast Growth Factor Receptor 1 (FGFR1) (AID 2283159);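 as to AC50: hits lower the signal so potencies describe inhibitors of the kinase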
# In short: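 Cell-free recombinant kinase with fluorescent substrate, product separated by electrophoretic mobility shift; read 1 hour after dosing, loss of signal relative to DMSO. Initial screen in duplicate at 25 uM, actives followed in concentration series.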
# Sequence of human Fibroblast Growth Factor Receptor 1 (FGFR1), FGFR1 (gene 2260) (P11362 whole entry, looked up): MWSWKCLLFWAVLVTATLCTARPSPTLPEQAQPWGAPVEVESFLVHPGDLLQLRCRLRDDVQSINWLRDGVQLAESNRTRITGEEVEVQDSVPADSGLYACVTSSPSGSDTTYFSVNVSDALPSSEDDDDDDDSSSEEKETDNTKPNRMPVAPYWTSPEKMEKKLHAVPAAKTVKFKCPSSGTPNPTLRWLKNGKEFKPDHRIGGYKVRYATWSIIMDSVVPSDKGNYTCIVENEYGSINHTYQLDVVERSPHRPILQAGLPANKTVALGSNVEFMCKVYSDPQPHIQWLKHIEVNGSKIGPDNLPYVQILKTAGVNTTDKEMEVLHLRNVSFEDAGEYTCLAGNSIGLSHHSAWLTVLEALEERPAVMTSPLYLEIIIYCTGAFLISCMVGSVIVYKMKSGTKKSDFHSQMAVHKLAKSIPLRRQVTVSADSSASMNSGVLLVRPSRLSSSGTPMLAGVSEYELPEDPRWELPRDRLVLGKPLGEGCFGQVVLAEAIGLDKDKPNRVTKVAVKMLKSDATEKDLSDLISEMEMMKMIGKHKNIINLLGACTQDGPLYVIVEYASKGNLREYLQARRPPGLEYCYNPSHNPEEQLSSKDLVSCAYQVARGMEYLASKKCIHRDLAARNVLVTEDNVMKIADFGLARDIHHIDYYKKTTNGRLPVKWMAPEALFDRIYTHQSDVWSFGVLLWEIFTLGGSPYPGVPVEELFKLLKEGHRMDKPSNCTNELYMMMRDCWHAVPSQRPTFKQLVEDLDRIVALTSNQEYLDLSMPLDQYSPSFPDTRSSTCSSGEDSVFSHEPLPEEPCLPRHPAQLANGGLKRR
Compound,AC50,outcome
CC/C(=C(\c1ccccc1)c1ccc(OCCN(C)C)cc1)c1ccccc1,33.5 µM (active),–
CN(C)C(=O)NC1(c2ccccc2)CCN(CC[C@@]2(c3ccc(F)c(F)c3)CN(C(=O)c3ccccc3)CCO2)CC1,–,inactive
O=C(c1ccc(OCCN2CCCCC2)cc1)c1c(-c2ccc(O)cc2)sc2cc(O)ccc12,36.2 µM (active),–
S=C([S-])NCCNC(=S)[S-].[Mn+2],19.1 µM (active),–
CC(C)CCCCCCc1ccc(O)cc1,–,inactive
CN(C)C(=O)NC1(c2ccccc2)CCN(CCC[C@]2(c3ccc(Cl)c(Cl)c3)CCCN(C(=O)c3ccccc3)C2)CC1,–,inactive
CC[C@H](C)C(=O)O[C@H]1C[C@@H](C)C=C2C=C[C@H](C)[C@H](CC[C@@H]3C[C@@H](O)CC(=O)O3)[C@H]21,–,inactive
CC(C)NCC(O)c1ccc(O)c(O)c1 (stereo unspecified),–,inactive
O=C(O)Cc1cc(I)c(Oc2cc(I)c(O)c(I)c2)c(I)c1,–,inactive
NC(=O)N(O)[C@@H]1C=C[C@H](Oc2cccc(Oc3ccc(F)cc3)c2)C1,–,inactive

# Molecular target: Protein deacetylase HDAC6 (Homo sapiens) (UniProt Q9UBN7)
# Test: NVS_ENZ_hHDAC6: NovaScreen (NVS) Enzymatic Assay for human Histone Deacetylase 6 (HDAC6) (AID 2283164)
# In short: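 Recombinant human HDAC6 with fluorescent substrate, 1 h; product separated from substrate by electrophoretic mobility shift. Primary screen in duplicate at 25 uM; actives retested singly in concentration-response up to 50 uM, fitted relative to DMSO.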
# Sequence of Protein deacetylase HDAC6 (Homo sapiens) (Q9UBN7 whole entry, looked up): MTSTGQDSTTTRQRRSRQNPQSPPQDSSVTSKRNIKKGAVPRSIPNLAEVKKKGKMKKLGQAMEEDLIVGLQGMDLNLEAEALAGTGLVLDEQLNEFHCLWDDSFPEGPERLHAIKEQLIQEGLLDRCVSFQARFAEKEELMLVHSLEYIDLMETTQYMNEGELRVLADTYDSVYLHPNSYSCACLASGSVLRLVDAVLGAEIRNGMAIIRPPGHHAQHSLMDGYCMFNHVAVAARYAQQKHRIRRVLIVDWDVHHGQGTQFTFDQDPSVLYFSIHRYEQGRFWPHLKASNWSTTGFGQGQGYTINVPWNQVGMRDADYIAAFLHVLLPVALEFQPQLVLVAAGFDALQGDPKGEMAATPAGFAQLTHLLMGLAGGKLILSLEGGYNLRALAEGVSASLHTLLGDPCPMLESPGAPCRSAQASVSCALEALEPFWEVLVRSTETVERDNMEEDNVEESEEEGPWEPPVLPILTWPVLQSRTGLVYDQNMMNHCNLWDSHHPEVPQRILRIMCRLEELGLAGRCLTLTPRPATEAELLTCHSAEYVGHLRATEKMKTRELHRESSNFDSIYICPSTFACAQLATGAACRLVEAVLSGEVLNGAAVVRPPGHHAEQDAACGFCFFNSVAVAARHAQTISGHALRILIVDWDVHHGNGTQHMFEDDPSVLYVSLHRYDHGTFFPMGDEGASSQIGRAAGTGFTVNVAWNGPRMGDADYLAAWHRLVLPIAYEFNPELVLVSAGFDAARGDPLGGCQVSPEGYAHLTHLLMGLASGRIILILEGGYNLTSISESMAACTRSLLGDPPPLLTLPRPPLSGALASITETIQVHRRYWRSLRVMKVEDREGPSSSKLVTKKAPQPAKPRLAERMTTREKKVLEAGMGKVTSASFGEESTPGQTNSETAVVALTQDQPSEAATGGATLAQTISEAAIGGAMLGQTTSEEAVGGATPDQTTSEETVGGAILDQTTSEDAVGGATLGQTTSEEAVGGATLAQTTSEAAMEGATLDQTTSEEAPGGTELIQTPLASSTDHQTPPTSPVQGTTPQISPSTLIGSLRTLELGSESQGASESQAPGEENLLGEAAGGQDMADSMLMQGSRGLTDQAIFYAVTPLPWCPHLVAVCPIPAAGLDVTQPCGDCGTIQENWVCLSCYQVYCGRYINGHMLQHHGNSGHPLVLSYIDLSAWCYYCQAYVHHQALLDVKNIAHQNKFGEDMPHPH
row,Compound,outcome
1,CCc1ccc(O)c(C(C)(C)C)c1,inactive
2,O=C1c2ccccc2C(=O)N1CCc1noc(-c2ccc(CN3CCCCCC3)s2)n1,inactive
3,CC(C)CCCCCCc1ccc(O)cc1,inactive
4,CC[C@H](C)C(=O)O[C@H]1C[C@@H](C)C=C2C=C[C@H](C)[C@H](CC[C@@H]3C[C@@H](O)CC(=O)O3)[C@H]21,inactive

# From PubChem BioAssay (EPA / NIEHS)
